Legend:
Experiment in all cases: PBM binding z-score (relative to random genomic background probes); higher = stronger binding; sequences stand for … in GC…GCGATTGACAGCGTAGAATGAAGG
[1] = system: RARb homodimer (NR concentration 270 nM)
How it was run: (§1)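 Antibodies against each partner of ligand-free nuclear receptor dimers (one per run) detected binding on custom Agilent 4×180K protein-binding microarrays after 1 h incubation. The double-stranded probes had 34-nt variable regions carrying direct-repeat seeds, single-nucleotide variants, half-site ablations and random human genomic background sequences. Binding z-scores, from regression-normalized fluorescence, use the random background probes as reference.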

[2] = system: RARg:RXRa (NR concentration 270 nM, RXRa partner concentration 90 nM)
How it was run: as §1

[3] = system: RARg homodimer (NR concentration 270 nM)
How it was run: as §1

[4] = system: RXRa DBDmut IVT, anti-RXR (DBD mutation: RXRa K156A/R161A, NR concentration 90 nM)
How it was run: as §1

[5] = system: RXRa homodimer (NR concentration 180 nM)
How it was run: as §1

[6] = system: THRa:RXRa (NR concentration 90 nM, RXRa partner concentration 90 nM)
How it was run: as §1

[7] = system: THRa homodimer (NR concentration 90 nM)
How it was run: as §1

[8] = system: VDR homodimer (NR concentration 270 nM)
How it was run: as §1

[9] = system: VDR:RXRa (NR concentration 270 nM, RXRa partner concentration 90 nM)
How it was run: as §1

Row | Sequence | PBM binding z-score [1] | PBM binding z-score [2] | PBM binding z-score [3] | PBM binding z-score [4] | PBM binding z-score [5] | PBM binding z-score [6] | PBM binding z-score [7] | PBM binding z-score [8] | PBM binding z-score [9]
1 | CGTCAGAGTTCAACTAAGGTAACGTAAAGCACGC | 3.58 | 5.39 | 6.02 | 4.87 | 5.49 | 5.18 | 1.68 | 4.58 | –
2 | TAGCCGAGGTCAGATCGGGCCAGTATACGCTATA | 3.62 | 5.06 | 5.59 | 2.66 | 4.74 | – | 1.32 | 2.08 | –
3 | GATACAGGGGCAGCTAGAGGCCAGAGTATGGAAA | 1.18 | 2.18 | 1.15 | -0.0216 | 0.387 | – | -0.373 | -0.000725 | –
4 | CAAACTAGGTCACGCAAGGTCAAAGTCGAATGAC | 5.54 | 6.98 | 7.6 | 3.02 | 6.98 | – | 4.21 | 4.65 | 6.9
5 | CGTCAAAGTTCAATTAAGGTAACGTAAAGCACGC | 3.89 | 5.26 | 5.98 | 4.4 | 3.67 | – | 2.51 | 3.71 | –
6 | GCATATAGGTAATACAAGATGAAAGTCCGATTGT | -0.399 | 0.381 | 0.572 | 0.287 | 0.469 | – | -0.636 | -0.117 | –
7 | CAAACTAGGTCATGAGGTCAAAGTCCGCTTCCCG | 5.22 | 7.26 | 6.81 | 3.45 | 7.98 | – | 4.88 | 5.84 | 6.08
8 | ATATGTAGGTTAGCTGGGGTCATTCATACTAGGC | 3.88 | 4.01 | 3.08 | 2.52 | 5.44 | – | 3.63 | 4.81 | –
9 | CAAACCAGGTCACCGGAAGGTCAAAGTCCGCATG | 5.65 | 8.7 | 7.24 | 3.06 | 7.56 | – | 4.28 | 3.95 | –
10 | TAGCCTAGGCCATTCAGGGGCCAGTATAGAAAGC | 0.802 | 0.999 | 0.71 | -0.81 | -0.0459 | – | -0.688 | -0.441 | –
11 | CTCGAAAGGTCGTTTGAGGTGAGTATACGGATAA | 3.19 | 4.34 | 3.76 | 2.94 | 4.56 | – | 1.76 | 2.79 | –
12 | ATATGCAGGTTAGCTGGGGTCATTCAGACTAGGC | 3.72 | 4.14 | 3.11 | 1.89 | 5.56 | – | 2.98 | 4.17 | –
13 | CCTAGTTGGTCAACGTCACACACGCTATAGGTAC | 1.13 | 0.774 | 1.18 | 0.857 | 0.526 | – | 0.632 | 0.435 | 0.309
14 | CCTAGCAGGCCAATCTGGATCACTCAAGGCTTGA | -0.439 | -0.153 | -0.148 | 0.159 | -0.35 | – | -0.7 | -0.867 | –
15 | TATACATGGTCAAAGGCCAGAGTACGAATGTCGA | 1.31 | 1.59 | 1.67 | -0.652 | 1.39 | – | -0.46 | 0.302 | –
16 | ACTCGGAGGACAAAGATCAGAGCTACGCCAGTGA | -0.272 | 0.568 | 0.931 | 0.426 | 0.18 | – | -0.696 | -0.571 | –
17 | TCTGCTAGGTCAACGAAGGTCAGCTAATCTGCTA | 5.28 | 5.51 | 6.42 | 1.14 | 4.18 | – | 1.69 | 1.38 | –
18 | CGTCCAAGGTCATAGGAGGTCAGAGAAGACAGAT | 5.31 | 6.78 | 7.13 | 4.15 | 6.71 | – | 3.44 | 4.23 | 6.67
19 | CCTTACGGGTCACTCGAGGTTATAGCATCGGAGT | 3.27 | 4.49 | 3.78 | 1.69 | 4.75 | – | 0.632 | 2.08 | –
20 | GCATATAGGTCATACAAGGTGAAAGTCCGATTGT | 3.94 | 5.1 | 4.65 | 1.98 | 4.8 | – | 1.62 | 1.23 | –
